Screening results (PubChem)
In the library only some 3% were active in any assay of this set; here they are far more common.
MITF TRPM1 HTS = activators of MITF-driven TRPM1 promoter reporter, primary screen, cell-based, SK-MEL-5, luciferase, single point; SK-MEL-5 TRPM1-promoter luciferase, 24 h; % of positive control, neutral wells = 0; activation, % at 12.5 µM; hit rate 0.75% among 300,000;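 active means mean activation of at least 80% with every replicate also reaching 80%; inconclusive means mean reaches 80% but some replicate falls short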;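 further: 0% = neutral control wells and 100% = parthenolide positive control wells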
esBAF inh = Bmi1 luciferase reporter increase in mESCs, primary screen, esBAF inhibitor project, mouse ES cells, Bmi1 luciferase knock-in, single point. hit rate 2% among 350,000. 24 h; 100% = twice the neutral-well signal. reporter increase, % at 12.5 µM; in the data active means activation above about 40%; inconclusive means no clear call, values can overlap the other calls;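 further: 0% = median of the plate's neutral control wells and 100% = double that signal; a rise in the Bmi1 reporter signal indicates esBAF inhibition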
C2C12 statin = suppressors of statin myotoxicity in C2C12 myotubes, primary screen, cell-based, single point, plate reader; C2C12 myotubes + simvastatin, ATP luminescence, 48 h; scaled: DMSO 0, geranylgeraniol control 100; rescue of ATP level, % at 7.49 µM; hit rate 0.78% among 330,000; AID 602340, 2012;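 active means mean ATP rescue above about 67%, or every replicate alone reaching that limit, limit read from the data, passing the limit was not always enough; inconclusive means no clear call, values can overlap the other calls; inactive means mean under the limit and some replicate under it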;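 further: myotubes were challenged with 10 µM simvastatin during compound exposure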
Wnt bcat act = Wnt/beta-catenin pathway activators, primary screen, cell-based, plate reader, single point. hit rate 1.2% among 300,000. activation, % at 9.35 µM. Wnt/beta-catenin reporter cell assay, activator; in the data active means activation above about 30%, passing the limit was not always enough; inconclusive means no clear call, values can overlap the other calls;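 further: 0% = neutral control wells and 100% = positive control wells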
* hit, by the source's call; ? = inconclusive; / = no result given.

SMILES	MITF TRPM1 HTS	esBAF inh	C2C12 statin	Wnt bcat act
CC(=O)c1cc(C#N)c(Oc2ccccc2)nc1C	4.1	2.9	104.8*	/
COc1ccccc1NC(=O)C(=O)NCCC1CCCCN1S(=O)(=O)c1ccccc1 (stereo unspecified)	-10.6	-5.1	6.4	-0.4
C[C@@H]1CN([C@@H](C)CO)C(=O)Cc2cc(NC(=O)CCC(F)(F)F)ccc2O[C@H]1CN(C)Cc1ccc(Oc2ccccc2)cc1	/	7.8	86.9*	/
Cc1noc(C)c1NC(=O)N(C)C[C@H]1Oc2c(NC(=O)NC3CCCCC3)cccc2C(=O)N([C@@H](C)CO)C[C@H]1C	/	-5.3	9.9	/
CC1(C)Cc2nc3sc4c(OCc5ccccc5)ncnc4c3cc2CO1	1.3	5.3	73.7*	-0.8
O=c1c2ccccc2c2ccccc2c(=O)n1Cc1ccco1	/	-3.0	13.3	/
O=C1OC(c2ccc(Br)cc2)=N/C1=C\N1CCCCC1	123.9*	52.7*	8.9	8.6
Cn1c(NC(=O)c2ccccc2F)c(-c2cccs2)c(=O)c2ccccc21	-2.9	/	/	33.2*
COc1ccc(NC(=O)N[C@@H]2CC[C@@H](CCNC(=O)Cc3ccncc3)O[C@@H]2CO)cc1	/	3.2	-5.2	/
COc1ccc(S(=O)(=O)Nc2cccc3c2O[C@@H](CN(C)C(=O)NC(C)C)[C@@H](C)CN([C@@H](C)CO)C3=O)cc1	/	-2.4	/	/
O=C(C=Cc1cccc(O)c1)c1ccccc1O	9.3	?	-3.5	-3.4
C[C@@H]1CN([C@@H](C)CO)C(=O)c2cc(-c3cccc(F)c3)cnc2O[C@H]1CN(C)C(=O)c1ccccn1	/	5.0	/	/
COc1ccc(-c2cc(-c3ccccc3O)[nH]n2)cc1	38.1	/	/	/
CN1c2ccc(C#Cc3cccnc3)cc2[C@H]2[C@H](CCN2S(=O)(=O)c2cccc(F)c2)[C@@H]1CO	/	1.3	-4.8	/
Cc1ccc2c(c1)COc1c3ccc(C(=O)NCC4CC4)cc3nn1-2	77.7	93.7*	-1.6	17.7
COc1ccc(NC(=O)c2cc(-c3ccc(F)cc3C)n[nH]2)cc1OC	/	20.8	-6.6	5.8
O=S1(=O)C=C(N2CCCCC2)c2ccccc21	-8.0	-2.8	108.3*	/
CCNC(=O)c1ccc(NS(=O)(=O)c2ccc3[nH]c(=O)[nH]c3c2)cc1	3.5	/	/	-4.2
Fc1ccc(-c2csc(N3CCC(c4ccccc4)C3)n2)cc1 (stereo unspecified)	63.8	50.3*	-10.4	3.9
FC(F)(F)c1ccc(-c2csc(-c3ccno3)n2)cc1	/	50.1*	-13.2	22.5
CCCc1ccc2oc(C(=O)N(Cc3nccn3C)C(C)C)c(C)c2c1	21.8	19.4	-1.3	6.7
O=C(N[C@@H]1CC[C@H](CCNS(=O)(=O)c2cccc(Cl)c2)O[C@H]1CO)c1ccncc1	/	-2.8	19.0	/
Cc1cc(C)n2nc(C(=O)OCC(=O)N(CC(C)C)C3CCS(=O)(=O)C3)nc2n1 (stereo unspecified)	3.5	/	96.1*	-3.3
CC(C)c1ccc(NC(=O)[C@@H]2CCC(=O)N2C2OC(=O)c3ccccc32)cc1 (stereo partly specified)	45.6	56.2*	13.4	0.3
O=C(O)CC1C(=O)OCN1C(=O)OCc1ccccc1 (stereo unspecified)	4.7	-5.6	-4.9	0.5
SMILES	MITF TRPM1 HTS	esBAF inh	C2C12 statin	Wnt bcat act
CSc1nc2ccc3nc(NC(=O)c4ccccc4)sc3c2s1	42.3	50.4*	14.2	28.0
CCOCCN1CCN(c2c(C)c(C)nc3cc(-c4cc(OC)cc(OC)c4)nn23)CC1	31.1	1.8	-4.0	-7.7
COc1ccc(-n2nc3ccc(N)cc3n2)cc1	/	-58.6	0.8	-1.1
COc1cccc(-c2csc(NC(C)=O)n2)c1	83.0*	77.6*	-1.2	/
NC12CC3CC(C1)CC(CO)(C3)O2	18.4	0.6	110.9*	-1.2
COc1ccc(S(=O)(=O)Nc2cccc3c2O[C@@H](CN(C)C(=O)Nc2ccc4c(c2)OCO4)[C@@H](C)CN([C@H](C)CO)C3=O)cc1	/	16.3	/	/
COC(=O)c1ccc(CN2CCCC(CNC(=O)Cc3ccc(OC)cc3)C2)cc1 (stereo unspecified)	/	-9.4	33.6	35.8*
C=CCNc1ncnc2c1cnn2-c1ccc(OC)cc1	57.3	-12.4	-9.1	12.1
C=CCNC(=O)c1ccc2c3n(nc2c1)-c1ccc(Cl)cc1CO3	89.6*	53.0*	5.9	43.8*
CCOc1ccc(NC(=O)C2CC3CCC2C3)cc1 (stereo unspecified)	/	/	/	8.2
C/C(=N\Nc1nc(C)cc(-c2ccccc2)n1)c1ccc(O)cc1	/	20.2	-17.9	3.5
O=C(COC(=O)c1cc(=O)[nH]c2ccccc12)Nc1nc(-c2ccc(F)cc2)cs1	45.8	44.1*	3.0	23.8
CC1CCCC(NC(=O)COC(=O)CCC(=O)c2cccs2)C1C (stereo unspecified)	-8.2	-1.6	0.8	-1.1
Cc1ccc(C(=O)Nc2cc3c(oc2=O)CCCC3=O)cc1	/	/	/	34.1*
CCCC(=O)Nc1ccc2nn(-c3ccc(OC)cc3)nc2c1	75.9	50.0*	-16.8	-0.9
O=C(Cc1ccccc1)Nc1nnc(-c2ccco2)s1	59.6	47.9*	22.0	/
O=C(Cc1ccccc1)Nc1nnc(-c2cccs2)s1	77.2	51.6*	9.3	27.2
COc1cc(OC)c2c(c1)O/C(=C\c1ccccc1)C2=O	/	58.3*	4.8	-1.2
O=C(CCc1ccccc1)Nc1ccc(Cl)cn1	19.3	42.9*	-135.7	/
CCC(=O)N(C)C[C@@H]1Oc2ncc(C#Cc3ccccc3)cc2C(=O)N([C@H](C)CO)C[C@@H]1C	/	-4.9	5.7	/
O=C(Nc1ccccc1[N+](=O)[O-])C1COc2ccccc2O1 (stereo unspecified)	75.7	45.3*	1.6	14.0
C[C@@H]1CN([C@H](C)CO)C(=O)c2cc(/C=C/c3ccccc3)cnc2O[C@@H]1CN(C)C	/	4.6	8.0	/
CCOC(=O)N1CCN(C(=O)c2ccc3c(=O)n(CCC4=CCCCC4)c(=S)[nH]c3c2)CC1	-1.9	4.1	94.2*	-5.7
O=C(COC(=O)c1ccccc1)c1ccc(Br)cc1	53.6	61.0*	18.5	11.1
CCC(=O)Nc1ccc2c(c1)C(=O)N(C)C[C@H](OC)[C@@H](C)CN(C(=O)c1cccnc1)[C@@H](C)CO2	/	-0.4	1.6	/
SMILES	MITF TRPM1 HTS	esBAF inh	C2C12 statin	Wnt bcat act
COc1ccc(-c2csc(Nc3ncccn3)n2)cc1C	72.9	?	1.4	38.3*
N#CC1=C(N)OC2=C(C(=O)CCC2)[C@]12C(=O)N(CC(N)=O)c1ccccc12	1.4	5.9	109.4*	/
Cc1cc(-c2ccccc2)nc(N/N=C/c2ccccc2F)n1	/	55.9*	-4.0	11.1
COc1ccc(-c2noc(C3CCCN(C(=O)c4ccccc4)C3)n2)cc1 (stereo unspecified)	51.3	42.2*	-5.2	0.5
Cc1nc(Nc2ccccc2)sc1-c1ccccc1	58.0	/	/	43.8*
O=C(Cc1ccccc1)Nc1ccc(Cl)cn1	7.0	6.4	-1.4	12.2
C=CCn1c(C)cc(C(=O)CSc2nc3ccccc3[nH]2)c1C	0.7	-63.7	-70.8	/
